Measurements: the supplement of paper PMC11732987, “Enantioselective OTUD7B fragment discovery through chemoproteomics screening and high-throughput optimisation” (Communications Chemistry, 2025)
A number with no mark means an inactive call.

What follows are compounds tested against USP54 (UniProt Q70EL1) (assay: log2 ratio of Biotin-Ahx-Ub-VS probe labelling (fragment/DMSO); higher = less target engagement (more negative = stronger competition), active = hit call of the paper (q ≤ 0.05, log2 ratio ≤ -1)). Details: compound concentration: 200 uM; treatment time: 3 h.
Procedure, shortened: (§1)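 Each value is an average log2 ratio of fragment to vehicle, tested by unpaired t-test. The underlying Spectronaut label-free quantities were global-median-normalised, and only proteins with ≥2 unique peptides were included. Triplicate HEK293T lysate samples (495 µg) were exposed to fragment at 200 µM or vehicle for 3 h, then to Biotin-Ahx-Ub-VS at 0.5 µM final for 1 h, before NeutrAvidin enrichment of labelled DUBs, LysC and trypsin digestion, and diaPASEF LC-MS/MS.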

USP54, sequence (Q70EL1 whole entry, the tested form may be a part): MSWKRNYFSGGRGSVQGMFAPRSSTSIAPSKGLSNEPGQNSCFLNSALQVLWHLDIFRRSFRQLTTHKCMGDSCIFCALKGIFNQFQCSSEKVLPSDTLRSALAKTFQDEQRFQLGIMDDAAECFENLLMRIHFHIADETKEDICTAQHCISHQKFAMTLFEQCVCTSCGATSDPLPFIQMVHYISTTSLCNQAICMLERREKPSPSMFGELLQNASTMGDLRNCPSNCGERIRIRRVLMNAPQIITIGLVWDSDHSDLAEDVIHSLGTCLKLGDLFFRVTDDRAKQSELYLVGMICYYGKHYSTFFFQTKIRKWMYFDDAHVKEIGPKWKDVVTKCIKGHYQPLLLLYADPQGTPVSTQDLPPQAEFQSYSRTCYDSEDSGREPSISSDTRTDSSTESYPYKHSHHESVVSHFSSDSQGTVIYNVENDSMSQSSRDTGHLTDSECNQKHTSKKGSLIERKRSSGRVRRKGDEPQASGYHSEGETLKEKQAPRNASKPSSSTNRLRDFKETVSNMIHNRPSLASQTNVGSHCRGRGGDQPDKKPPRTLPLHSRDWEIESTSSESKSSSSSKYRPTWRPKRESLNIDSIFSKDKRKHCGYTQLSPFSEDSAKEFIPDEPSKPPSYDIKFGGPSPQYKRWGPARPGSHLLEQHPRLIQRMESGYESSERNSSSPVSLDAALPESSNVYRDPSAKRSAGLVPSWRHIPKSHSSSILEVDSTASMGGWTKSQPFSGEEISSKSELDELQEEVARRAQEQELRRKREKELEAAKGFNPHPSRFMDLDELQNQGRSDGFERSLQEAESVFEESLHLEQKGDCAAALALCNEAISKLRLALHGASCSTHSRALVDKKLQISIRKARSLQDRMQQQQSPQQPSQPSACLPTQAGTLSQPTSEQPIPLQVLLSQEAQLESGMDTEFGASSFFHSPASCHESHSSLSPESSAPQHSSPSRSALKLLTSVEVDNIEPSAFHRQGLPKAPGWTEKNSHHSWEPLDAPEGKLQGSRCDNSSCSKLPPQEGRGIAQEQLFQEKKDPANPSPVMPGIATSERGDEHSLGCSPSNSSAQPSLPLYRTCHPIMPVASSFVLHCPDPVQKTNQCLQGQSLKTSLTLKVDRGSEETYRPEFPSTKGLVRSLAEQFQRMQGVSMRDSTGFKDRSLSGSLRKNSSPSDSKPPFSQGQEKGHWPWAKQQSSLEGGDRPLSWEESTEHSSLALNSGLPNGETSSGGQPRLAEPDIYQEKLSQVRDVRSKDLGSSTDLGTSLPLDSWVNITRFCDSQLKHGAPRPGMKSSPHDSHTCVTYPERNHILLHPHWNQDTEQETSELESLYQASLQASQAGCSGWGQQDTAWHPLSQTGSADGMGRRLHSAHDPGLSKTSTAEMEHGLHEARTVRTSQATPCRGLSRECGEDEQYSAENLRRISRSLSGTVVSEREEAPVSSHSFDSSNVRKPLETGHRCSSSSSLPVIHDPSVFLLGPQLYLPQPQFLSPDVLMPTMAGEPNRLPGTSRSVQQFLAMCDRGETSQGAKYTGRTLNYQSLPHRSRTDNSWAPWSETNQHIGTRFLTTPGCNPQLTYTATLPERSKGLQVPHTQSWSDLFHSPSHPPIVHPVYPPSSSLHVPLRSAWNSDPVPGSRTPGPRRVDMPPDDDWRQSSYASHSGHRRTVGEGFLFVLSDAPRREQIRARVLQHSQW

| Compound | log2 ratio of Biotin-Ahx-Ub-VS probe labelling |
| --- | --- |
| O=C(CCl)Nc1ccc(F)cc1Cl | 0.679 |
| O=C(CCl)Nc1cccc2ncccc12 | -0.107 |
| O=C(CCl)NC(Cn1ccccc1=O)c1ccccc1 (stereo not drawn) | 0.317 |
| Cc1n[nH]c(=O)c2c(NC(=O)CCl)oc(C)c12 | -0.153 |
| Cc1ccc(-c2nnc(C)[nH]2)c(NC(=O)CCl)c1 | -0.227 |
| Cc1ccc(C)c(Oc2ccc(CNC(=O)CCl)cn2)c1.Cl | 0.136 |
| Cc1nc(CN2CCCN(C(=O)CCl)CC2)no1.Cl | -0.482 |
| N#Cc1ccc(CNC(=O)CCl)cc1 | 0.446 |
| CC(C)n1nccc1NC(=O)CCl | 0.614 |
| CC(NC(=O)CCl)c1ccc2[nH]ncc2c1 (stereo not drawn) | 0.532 |
| Cl.O=C(CN1CCN(C(=O)CCl)CC1)Nc1ccc(F)cc1 | 0.194 |
| CC(NC(=O)CCl)c1cnn(C2CC2)c1 (stereo not drawn) | 0.76 |
| NC(=O)C(Cc1ccccc1)NC(=O)CCl (stereo not drawn) | 0.357 |
| O=C(CCl)NC1CCN(C(=O)C2CCCCC2)CC1 | 0.282 |
| Cc1cc(Cl)ccc1NC(=O)CCl | -0.075 |
| COc1ccc(Cl)cc1NC(=O)CCl | 0.0369 |
| O=C(CCl)Nc1nnc(CC(F)(F)F)o1 | 0.782 |

| Compound | log2 ratio of Biotin-Ahx-Ub-VS probe labelling |
| --- | --- |
| O=C(CCl)N(C1=CCCCC1)C1CC1 | 0.551 |
| Cc1ccc(CN(CCO)C(=O)CCl)cc1 | 0.222 |
| CC(NC(=O)CCl)c1cccc2ccccc12 (stereo not drawn) | 0.115 |
| O=C(CCl)N1CCCCC12CCOCC2 | 0.442 |
| Cl.Cn1ncc2c1CCCC2NC(=O)CCl (stereo not drawn) | 0.656 |
| COCC[C@@H](NC(=O)CCl)c1ccccc1 | 0.235 |
| CN(C(=O)CCl)c1nc2ccccc2s1 | -0.996 |
| O=C(CCl)N1CCC(C(=O)N2CCCCCC2)CC1 | 0.452 |
| O=C(CCl)N1CCOC2(CCC2)CC1 | -0.505 |
| O=C(CCl)NCCC1=CCCCC1 | 0.116 |
| O=C(CCl)N(C1CCCC1)C1CCS(=O)(=O)C1 (stereo not drawn) | -0.384 |
| Cc1noc(N2CCN(C(=O)CCl)CC2)n1.Cl | 0.167 |
| COc1ccccc1C(C)NC(=O)CCl (stereo not drawn) | 0.256 |
| O=C(CCl)N(Cc1ccsc1)C1CC1 | 0.171 |
| O=C(CCl)N1CCC(S(=O)(=O)c2ccc(F)cc2)CC1 | 0.501 |
| Cc1nc(CN2CCN(C(=O)CCl)CC2)cs1 | -0.00411 |
| O=C(CCl)N1CC2(CCOCC2)C1 | 0.355 |

Each compound was assayed against USP7 (UniProt Q93009) in the same assay as above. Details: compound concentration: 200 uM; treatment time: 3 h.
Procedure, shortened: as §1

USP7, sequence (Q93009 whole entry, looked up): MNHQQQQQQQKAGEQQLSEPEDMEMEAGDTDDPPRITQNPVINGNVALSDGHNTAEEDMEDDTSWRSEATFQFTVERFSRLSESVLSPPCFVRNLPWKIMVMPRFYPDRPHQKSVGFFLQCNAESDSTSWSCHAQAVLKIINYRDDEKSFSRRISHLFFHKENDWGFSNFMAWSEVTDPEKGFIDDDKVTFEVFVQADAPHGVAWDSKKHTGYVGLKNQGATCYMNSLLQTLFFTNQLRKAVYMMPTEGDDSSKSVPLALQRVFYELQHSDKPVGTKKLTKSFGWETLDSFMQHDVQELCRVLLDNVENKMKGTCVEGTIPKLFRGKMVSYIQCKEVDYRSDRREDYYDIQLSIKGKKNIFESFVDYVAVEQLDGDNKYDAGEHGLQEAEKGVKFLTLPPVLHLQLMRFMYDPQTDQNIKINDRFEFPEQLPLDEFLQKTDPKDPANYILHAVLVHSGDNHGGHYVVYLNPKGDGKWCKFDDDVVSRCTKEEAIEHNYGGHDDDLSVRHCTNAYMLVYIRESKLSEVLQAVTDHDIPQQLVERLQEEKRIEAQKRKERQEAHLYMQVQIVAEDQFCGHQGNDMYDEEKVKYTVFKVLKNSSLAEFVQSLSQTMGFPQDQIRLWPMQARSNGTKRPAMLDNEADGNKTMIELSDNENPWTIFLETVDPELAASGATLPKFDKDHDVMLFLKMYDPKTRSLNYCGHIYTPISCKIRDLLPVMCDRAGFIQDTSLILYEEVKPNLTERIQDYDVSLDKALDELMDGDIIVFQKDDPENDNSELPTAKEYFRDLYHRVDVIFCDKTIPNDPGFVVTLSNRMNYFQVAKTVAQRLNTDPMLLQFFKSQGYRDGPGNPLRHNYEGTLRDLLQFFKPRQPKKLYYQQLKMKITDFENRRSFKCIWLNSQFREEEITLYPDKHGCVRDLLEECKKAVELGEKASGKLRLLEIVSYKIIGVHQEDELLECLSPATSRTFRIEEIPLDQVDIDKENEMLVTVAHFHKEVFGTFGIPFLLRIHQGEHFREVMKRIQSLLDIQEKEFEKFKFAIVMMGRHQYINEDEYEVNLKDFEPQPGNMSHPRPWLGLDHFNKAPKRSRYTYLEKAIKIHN

| Compound | log2 ratio of Biotin-Ahx-Ub-VS probe labelling |
| --- | --- |
| O=C(CCl)Nc1ccc(F)cc1Cl | -0.395 |
| O=C(CCl)Nc1cccc2ncccc12 | -0.116 |
| O=C(CCl)NC(Cn1ccccc1=O)c1ccccc1 (stereo not drawn) | -0.205 |
| Cc1n[nH]c(=O)c2c(NC(=O)CCl)oc(C)c12 | -0.0198 |
| Cc1ccc(-c2nnc(C)[nH]2)c(NC(=O)CCl)c1 | -0.138 |
| Cc1ccc(C)c(Oc2ccc(CNC(=O)CCl)cn2)c1.Cl | -0.376 |
| Cc1nc(CN2CCCN(C(=O)CCl)CC2)no1.Cl | -0.0348 |
| N#Cc1ccc(CNC(=O)CCl)cc1 | -0.073 |
| CC(C)n1nccc1NC(=O)CCl | -0.278 |
| CC(NC(=O)CCl)c1ccc2[nH]ncc2c1 (stereo not drawn) | -0.578 |
| Cl.O=C(CN1CCN(C(=O)CCl)CC1)Nc1ccc(F)cc1 | -0.291 |
| CC(NC(=O)CCl)c1cnn(C2CC2)c1 (stereo not drawn) | -0.323 |
| NC(=O)C(Cc1ccccc1)NC(=O)CCl (stereo not drawn) | -0.174 |
| O=C(CCl)NC1CCN(C(=O)C2CCCCC2)CC1 | -0.045 |
| Cc1cc(Cl)ccc1NC(=O)CCl | -0.304 |
| COc1ccc(Cl)cc1NC(=O)CCl | -0.593 |
| O=C(CCl)Nc1nnc(CC(F)(F)F)o1 | -0.136 |

| Compound | log2 ratio of Biotin-Ahx-Ub-VS probe labelling |
| --- | --- |
| O=C(CCl)N(C1=CCCCC1)C1CC1 | -0.612 |
| Cc1ccc(CN(CCO)C(=O)CCl)cc1 | -0.788 |
| CC(NC(=O)CCl)c1cccc2ccccc12 (stereo not drawn) | -0.339 |
| O=C(CCl)N1CCCCC12CCOCC2 | -0.511 |
| Cl.Cn1ncc2c1CCCC2NC(=O)CCl (stereo not drawn) | -0.377 |
| COCC[C@@H](NC(=O)CCl)c1ccccc1 | -0.0296 |
| CN(C(=O)CCl)c1nc2ccccc2s1 | -0.566 |
| O=C(CCl)N1CCC(C(=O)N2CCCCCC2)CC1 | -0.714 |
| O=C(CCl)N1CCOC2(CCC2)CC1 | -0.145 |
| O=C(CCl)NCCC1=CCCCC1 | -0.402 |
| O=C(CCl)N(C1CCCC1)C1CCS(=O)(=O)C1 (stereo not drawn) | -0.798 |
| Cc1noc(N2CCN(C(=O)CCl)CC2)n1.Cl | -0.27 |
| COc1ccccc1C(C)NC(=O)CCl (stereo not drawn) | -0.235 |
| O=C(CCl)N(Cc1ccsc1)C1CC1 | -1.25 (active) |
| O=C(CCl)N1CCC(S(=O)(=O)c2ccc(F)cc2)CC1 | -0.535 |
| Cc1nc(CN2CCN(C(=O)CCl)CC2)cs1 | -0.473 |
| O=C(CCl)N1CC2(CCOCC2)C1 | -0.055 |
